For 6 compounds, outcome and AC50 results are on record in PubChem BioAssay (EPA / NIEHS).

Active and inactive are the calls of the source. How the source made its calls: active means hit-call score of the fitted dose curve at least 0.9, where 1 is the maximum; inactive means score below 0.9.

Read-out in test [1]: TIMP metallopeptidase inhibitor 1 (TIMP1), TIMP1 (gene 7076)
Nature of the test: BSK_hDFCGF_TIMP1: BioMAP Diversity Plus: hDFCGF Assay for TIMP metallopeptidase inhibitor 1 (TIMP1) Biomarker Activity (AID 2283062). Conditions: primary human foreskin fibroblasts; actives raise or lower the signal. Put shortly: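 Human foreskin fibroblast primary cultures dosed for 24 h; secreted/surface TIMP-1 quantified by ELISA. Bidirectional curve fitting against DMSO baseline; cytotoxicity tracked in parallel cultures by SRB total-protein staining.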

Read-out in test [2]: Monokine induced gamma interferon (MIG), CXCL9 (gene 4283)
In words: BSK_hDFCGF_MIG: BioMAP Diversity Plus: hDFCGF Assay for Monokine induced gamma interferon (MIG) Biomarker Activity (AID 2283063). The following applies: primary human foreskin fibroblasts; actives raise or lower the signal. Put shortly: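 MIG/CXCL9 measured by ELISA 24 h after dosing primary human skin fibroblasts. Activity fitted in both directions against DMSO controls. Cytotoxicity was checked in parallel cultures by SRB staining read at 560 nm.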

Read-out in test [3]: Matrix Metallopeptidase 1 (MMP1), MMP1 (gene 4312)
In words: BSK_hDFCGF_MMP1: BioMAP Diversity Plus: hDFCGF Assay for Matrix Metallopeptidase 1 (MMP1) Biomarker Activity (AID 2283064). Conditions: primary human foreskin fibroblasts; actives raise or lower the signal. The procedure, abridged:
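hDFCGF primary fibroblasts (human foreskin); chemical added; 24 h; MMP1 by ELISA; bidirectional fit vs DMSO.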

Read-out in test [4]: Vascular cell adhesion molecule 1 (VCAM1), VCAM1 (gene 7412)
In words: BSK_hDFCGF_VCAM1: BioMAP Diversity Plus: hDFCGF Assay for Vascular cell adhesion molecule 1 (VCAM1) Biomarker Activity (AID 2283065).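 On AC50: VCAM-1 protein level quantified by ELISA after 24 h chemical exposure.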 Conditions: primary human foreskin fibroblasts; actives raise or lower the signal. The procedure, abridged: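 Human foreskin fibroblast primary cells dosed with chemical, VCAM-1 measured by ELISA at 24 h. Bidirectional curve fitting relative to DMSO as negative control/baseline.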

Read-out in test [5]: Intercellular Adhesion Molecule 1 (ICAM1), ICAM1 (gene 3383)
In words: BSK_KF3CT_ICAM1: BioMAP Diversity Plus: KF3CT Assay for Intercellular Adhesion Molecule 1 (ICAM1) Biomarker Activity (AID 2283067). The following applies: primary human keratinocytes with fibroblasts; actives raise or lower the signal. Put shortly: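 Human keratinocyte–foreskin fibroblast co-culture was treated for 24 h. Cell-surface ICAM-1 was quantified by ELISA, fitted bidirectionally relative to DMSO. Cytotoxicity was checked in parallel cultures by SRB total-protein staining.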

Read-out in test [6]: Interferon-gamma inducible Protein 10 (IP10), CXCL10 (gene 3627)
In words: BSK_KF3CT_IP10: BioMAP Diversity Plus: KF3CT Assay for Interferon-gamma inducible Protein 10 (IP10) Biomarker Activity (AID 2283068). Conditions: primary human keratinocytes with fibroblasts; actives raise or lower the signal. Put shortly:
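Human keratinocyte plus foreskin fibroblast primary co-culture exposed to test chemical for 24 h; IP-10 measured by ELISA. Concentration-response fitted bidirectionally against DMSO control as baseline.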

Test [7] is described as follows: BSK_KF3CT_SRB: Viability Assessment in the BioMAP Diversity Plus: KF3CT Assay (AID 2283069).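 Further: total protein by sulforhodamine B staining as a cytotoxicity measure; fitted for both signal gain and loss against DMSO baseline.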 The following applies: primary human keratinocytes with fibroblasts. Put shortly:
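Keratinocytes co-cultured with foreskin fibroblasts (human primary); chemical added, 24 h; fix 10% TCA, stain 0.1% SRB, A560. Bidirectional fit vs DMSO.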

Read-out in test [8]: Interleukin-1 alpha (IL1a), IL1A (gene 3552)
Nature of the test: BSK_KF3CT_IL1a: BioMAP Diversity Plus: KF3CT Assay for Interleukin-1 alpha (IL1a) Biomarker Activity (AID 2283070). The following applies: primary human keratinocytes with fibroblasts; actives raise or lower the signal. Put shortly:
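Chemicals were dosed onto co-cultured human keratinocytes and foreskin fibroblasts, IL-1a was quantified by ELISA at 24 h, and activity was fitted in both directions relative to DMSO controls.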

Read-out in test [9]: TIMP metallopeptidase inhibitor 2 (TIMP2), TIMP2 (gene 7077)
Nature of the test: BSK_KF3CT_TIMP2: BioMAP Diversity Plus: KF3CT Assay for TIMP metallopeptidase inhibitor 2 (TIMP2) Biomarker Activity (AID 2283071). The following applies: primary human keratinocytes with fibroblasts; actives raise or lower the signal. Put shortly: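 Co-culture of human primary keratinocytes and foreskin fibroblasts, measured 24 h after chemical dosing. TIMP-2 quantified by ELISA and fitted in both directions relative to DMSO. Cytotoxicity checked in parallel cultures by SRB total-protein staining.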

Read-out in test [10]: Transforming growth factor beta 1 (TGFb1), TGFB1 (gene 7040)
Nature of the test: BSK_KF3CT_TGFb1: BioMAP Diversity Plus: KF3CT Assay for Transforming growth factor beta 1 (TGFb1) Biomarker Activity (AID 2283072). The following applies: primary human keratinocytes with fibroblasts; actives raise or lower the signal. The procedure, abridged: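 Human keratinocyte/foreskin fibroblast co-culture; TGF-b1 measured by ELISA 24 h after dosing, fitted bidirectionally versus DMSO. Cytotoxicity checked in parallel cultures by total protein (SRB staining, 560 nm).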

Read-out in test [11]: C-C motif chemokine 2 (Homo sapiens) (UniProt P13500)
Nature of the test: BSK_KF3CT_MCP1: BioMAP Diversity Plus: KF3CT Assay for Monocyte Chemoattractant Protein 1 (MCP1/CCL2) Biomarker Activity (AID 2283073). Conditions: primary human keratinocytes with fibroblasts; actives raise or lower the signal. The procedure, abridged: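 Human keratinocyte–foreskin fibroblast co-culture; MCP-1 measured by ELISA 24 h after dosing. Bidirectional fit vs DMSO; cytotoxicity tracked by SRB total protein in parallel cultures.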

Read-out in test [12]: Matrix Metallopeptidase 9 (MMP9), MMP9 (gene 4318)
In words: BSK_KF3CT_MMP9: BioMAP Diversity Plus: KF3CT Assay for Matrix Metallopeptidase 9 (MMP9) Biomarker Activity (AID 2283074).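 On AC50: MMP9 protein level quantified by ELISA in the co-culture.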 The following applies: primary human keratinocytes with fibroblasts; actives raise or lower the signal. The procedure, abridged: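 Human keratinocyte/foreskin fibroblast co-culture; compound added; 24 h; MMP-9 by ELISA; bidirectional fit vs DMSO baseline.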

Read-out in test [13]: urokinase plasminogen activator (uPA), PLAU (gene 5328)
Nature of the test: BSK_KF3CT_uPA: BioMAP Diversity Plus: KF3CT Assay for urokinase plasminogen activator (uPA) Biomarker Activity (AID 2283075). The following applies: primary human keratinocytes with fibroblasts; actives raise or lower the signal. The procedure, abridged: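 ELISA readout of uPA, analyzed for signal gain or loss relative to DMSO, from a human primary keratinocyte–foreskin fibroblast co-culture measured 24 h after chemical treatment.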

Read-out in test [14]: CD40, CD40 (gene 958)
Nature of the test: BSK_LPS_CD40: BioMAP Diversity Plus: LPS Assay for CD40 Biomarker Activity (AID 2283076). Conditions: primary human HUVEC with PBMC; actives raise or lower the signal. The procedure, abridged: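 HUVEC plus PBMC co-culture stimulated with LPS; CD40 quantified by ELISA 24 h after compound dosing. Fitting was bidirectional relative to DMSO. SRB staining of parallel cultures flagged overt cytotoxicity.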

Read-out in test [15]: E-selectin (Homo sapiens) (UniProt P16581)
Nature of the test: BSK_LPS_Eselectin: BioMAP Diversity Plus: LPS Assay for Eselectin Biomarker Activity (AID 2283077). Conditions: primary human HUVEC with PBMC; actives raise or lower the signal. Put shortly:
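Human umbilical vein endothelial cells co-cultured with PBMC under LPS stimulation; cell-surface E-selectin measured by ELISA 24 h after dosing. Change in either direction versus DMSO, with SRB total-protein staining in parallel cultures for cytotoxicity.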

Read-out in test [16]: Interleukin-8 (IL8), CXCL8 (gene 3576)
Nature of the test: BSK_LPS_IL8: BioMAP Diversity Plus: LPS Assay for Interleukin-8 (IL8) Biomarker Activity (AID 2283078). The following applies: primary human HUVEC with PBMC; actives raise or lower the signal. Put shortly:
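Human umbilical vein endothelial cells co-cultured with PBMC, LPS-stimulated, exposed to compound for 24 h. IL-8 quantified by ELISA; fitted in both directions against DMSO, with SRB total-protein staining of parallel cultures for cytotoxicity.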

The nature of test [17]: BSK_LPS_SRB: Viability Assessment in the BioMAP Diversity Plus: LPS Assay (AID 2283079).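 Further: total protein by sulforhodamine B absorbance as a cytotoxicity measure; measured one day after compound addition; fitted in both directions against DMSO so loss or gain of signal counts.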 Conditions: primary human HUVEC with PBMC. The procedure, abridged:
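Co-culture of human umbilical vein endothelial cells and PBMC, read 24 h after dosing. Total protein by 0.1% SRB staining after 10% TCA fixation, absorbance at 560 nm; bidirectional fit against DMSO.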

Read-out in test [18]: Interleukin-1 alpha (IL1a), IL1A (gene 3552)
Nature of the test: BSK_LPS_IL1a: BioMAP Diversity Plus: LPS Assay for Interleukin-1 alpha (IL1a) Biomarker Activity (AID 2283080). The following applies: primary human HUVEC with PBMC; actives raise or lower the signal. Put shortly: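 Human umbilical vein endothelial cells co-cultured with PBMC and stimulated with LPS; IL-1a measured by ELISA 24 h after dosing. Bidirectional fitting against DMSO; cytotoxicity checked by SRB staining in parallel cultures.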

Read-out in test [19]: Monocyte Chemoattractant Protein-1 (MCP1), CCL2 (gene 6347)
In words: BSK_LPS_MCP1: BioMAP Diversity Plus: LPS Assay for Monocyte Chemoattractant Protein-1 (MCP1) Biomarker Activity (AID 2283081).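 On AC50: secreted MCP-1 protein quantified by ELISA in culture supernatant.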 Conditions: primary human HUVEC with PBMC; actives raise or lower the signal. The procedure, abridged: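 Human umbilical vein endothelial cells co-cultured with PBMC, LPS-stimulated; secreted MCP-1 measured by ELISA 24 h after compound addition. Bidirectional curve fitting against DMSO baseline; SRB total-protein staining in parallel cultures for cytotoxicity.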

Read-out in test [20]: Plasminogen activator inhibitor-1 (PAI1), SERPINE1 (gene 5054)
Nature of the test: BSK_hDFCGF_PAI1: BioMAP Diversity Plus: hDFCGF Assay for Plasminogen activator inhibitor-1 (PAI1) Biomarker Activity (AID 2283066). The following applies: primary human foreskin fibroblasts; actives raise or lower the signal. The procedure, abridged: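 Human foreskin fibroblast primary cells, 24 h chemical exposure; PAI-1 measured by ELISA. Bidirectional fitting relative to DMSO; parallel cultures stained with SRB for total protein to flag overt cytotoxicity.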

Sequence of E-selectin (Homo sapiens) (P16581 whole entry, looked up): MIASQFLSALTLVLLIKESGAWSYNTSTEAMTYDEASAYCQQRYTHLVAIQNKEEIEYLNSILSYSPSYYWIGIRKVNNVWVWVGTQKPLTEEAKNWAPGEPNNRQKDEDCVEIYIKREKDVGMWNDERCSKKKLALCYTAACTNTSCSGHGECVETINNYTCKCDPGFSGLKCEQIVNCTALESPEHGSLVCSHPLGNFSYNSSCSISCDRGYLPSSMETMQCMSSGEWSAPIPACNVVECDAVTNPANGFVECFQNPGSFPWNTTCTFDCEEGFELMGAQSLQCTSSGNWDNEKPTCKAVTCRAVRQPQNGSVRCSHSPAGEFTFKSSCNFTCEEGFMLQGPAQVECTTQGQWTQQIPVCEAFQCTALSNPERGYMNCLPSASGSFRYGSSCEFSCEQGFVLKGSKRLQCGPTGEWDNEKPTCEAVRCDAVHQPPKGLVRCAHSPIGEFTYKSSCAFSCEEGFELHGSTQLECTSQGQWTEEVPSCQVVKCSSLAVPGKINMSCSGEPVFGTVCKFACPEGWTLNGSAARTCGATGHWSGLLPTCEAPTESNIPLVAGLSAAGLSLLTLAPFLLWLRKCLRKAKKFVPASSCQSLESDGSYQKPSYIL

With `Cc1cccc(N)c1N`, the result in [1], in test [2], in test [3], in test [4], in test [6] and in [7] was inactive. Further, the result in test [8], in test [9], in [10], in [11], in test [12] and in test [13] was inactive. The result in test [15], in test [17], in [18] and in test [19] was inactive. Besides, the values for the AC50 in test [5], in test [14] and in [16] were 9.01 µM (active), 7.51 µM (active) and 20 µM (active), respectively.

As for `CCCCCCCCn1sccc1=O`, the AC50 in [1] is 2.09 µM (active); in test [2], 0.949 µM (active); in test [3], 1.43 µM (active); in test [4] it was 1.09 µM (active); in test [20], 1.4 µM (active); in [5] it was 9.79 µM (active). The AC50 in [6] was 8.03 µM (active); in test [7], 6.74 µM (active); in test [8] it was 9.05 µM (active); in test [9], 11.2 µM (active); in test [10] it was 9.71 µM (active); in test [11] it was 10.6 µM (active). The AC50 in test [12] is 12.4 µM (active); in test [13], 11.2 µM (active); in [14] it was 5.76 µM (active); in test [15] it was 9.25 µM (active); in test [16], 9.78 µM (active); in [17], 20.8 µM (active). The AC50 in [18] is 4.97 µM (active); in [19], 6.88 µM (active).

Turning to `CC(C)(C)OOC(=O)c1ccccc1`, the AC50 in [1] is 11.9 µM (active); in [2] it was 35.1 µM (active); in [3], 20 µM (active); in test [4], 32.9 µM (active); in [20] it was 7.15 µM (active). The outcome in test [5], in test [6], in [7], in [8], in [9] and in test [10] was inactive. For the same compound, the result in [11], in test [12], in [13], in [14], in test [15] and in test [16] was inactive. In addition, the outcome in test [17], in test [18] and in [19] was inactive.

For `CNC(=O)Oc1cccc2c1OC(C)(C)C2`, the result in test [1], in test [2], in [3], in test [4], in test [20] and in test [5] was inactive. Also, the outcome in test [6], in test [7], in test [8], in test [9], in test [10] and in [11] was inactive. Besides, the result in test [12], in test [13], in test [14], in test [15], in test [16] and in test [17] was inactive. The outcome in [18] and in [19] was inactive.

For `Cc1ccc(N)cc1`, the result in [1], in test [2], in test [3], in test [4], in test [20] and in test [5] was inactive. For the same compound, the outcome in test [6], in test [7], in [8], in test [9], in [10] and in test [11] was inactive. Further, the result in [12], in test [13], in test [14], in [15], in [16] and in test [17] was inactive. Moreover, the result in test [18] and in [19] was inactive.

With `CC(C)(C)OOC(C)(C)CCC(C)(C)OOC(C)(C)C`, the outcome in [1], in [2], in test [3], in test [4], in [20] and in [5] was inactive. The outcome in [6], in test [7], in test [8], in [9], in test [10] and in test [11] was inactive. The outcome in test [12], in test [13], in test [14], in test [15], in test [16] and in [17] was inactive. For the same compound, the outcome in test [18] and in test [19] was inactive.

By AC50 is commonly meant the concentration giving half of the maximal activity seen.
